# Compounds without any hit were thinned out: in the full panel of roughly 83,000, 20% have a hit.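 Assay: single dose, 48 h. Readout: percent growth (0 = no net growth; negative = cell death). Active: <10.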 Values without a mark were called inactive. Calls of active or inactive are those of the source.
# System: A498 renal
# Assay: NCI-60 one-dose screen, 48 h (100 = growth as untreated, 0 = no growth, -100 = all killed)
# Conditions: 10 µM unless noted
# Experimental: Growth inhibition of the A498 human tumor cell line is measured as a screen for anti-cancer activity. Cells are grown in 96 well plates and exposed to the test compound for 48 hours. Compounds are tested at a single concentration, which is 10^-5 M for most compounds. The reported endpoint is percent growth (GI% or GIPRCNT), where numbers from 0 - 100% represent growth inhibition, and numbers from -100% - 0 represent cell death. For example, a value of 40 represents 60% growth inhibition. A value of 0 means no net growth occurred over the course of the experiment. A value of -40 indicates 40% of cells at the beginning of the experiment died by the end of the experiment. A value of -100 means all cells are dead at the end of the experiment.
# NCI-60 Human Tumor Cell Lines Screen was performed using the standard one-dose NCI protocol, which is described in more detail at https://dtp.cancer.gov/discovery_development/nci-60/default.htm.
# Compounds with GIPRCNT values below 10 were considered active. Activity score was based on GIPRCNT using the following formula: […]
# Score is 0 for GIPRCNT values of 100 or above, 50 for GIPRCNT values of 0, and 100 for GIPRCNT values of -100.
row,SMILES,growth
1,C=C1C(=O)O[C@H]2[C@H]1CC/C(COC(=O)/C=C/C(=O)OC/C1=C/CC[C@@]3(C)O[C@H]3[C@H]3OC(=O)C(=C)[C@@H]3CC1)=C\CC[C@@]1(C)O[C@@H]21,102%
2,COc1ccc(C(=O)/C=C/c2ccc(Cl)cc2)cc1S(=O)(=O)Nc1c(N)nc(SC)[nH]c1=O,80.9%
3,CCNC(=O)Oc1ccc(/C(=C(/CC)Cc2ccccc2)c2ccc(OCCN3CCCC3)cc2)cc1,89.3%
4,CN(CCCNC(=O)CCOCCOCCOCCNC(=O)Cc1ccc2ccc3cccc4ccc1c2c34)CCCNc1cc(-c2ccc3ccccc3c2)nc2ccccc12,-86.6% (active)
5,CCOC(=O)C(=CNc1cnc(Nc2ccc(N3CCOCC3)cc2)nc1Oc1ccc(OC)cc1)C(=O)OCC,42.1%
6,Fc1ccc(Cn2cc(CSc3nc4ccccc4o3)nn2)cc1,98%
7,Nc1nc(N)c2c(n1)NC(c1cccc(Nc3ccnc4cc(C(F)(F)F)ccc34)c1)CC(c1ccc(Br)cc1)=N2 (stereo not given),77.1%
8,Cc1ccc(-c2nc3nc(-c4ccccc4)nc(N4CCCN(S(C)(=O)=O)CC4)c3o2)cc1,94.3%
9,O=C(Nc1cnc(Nc2ccc(N3CCOCC3)nc2)nc1Oc1ccc(C(F)(F)F)cc1)c1ccncc1,95.8%
10,Ic1ccccc1I,106%
11,Nc1c(C(=O)Nc2cccc(Cl)c2)sc2nc3c(cc12)CCCC3,87.6%
12,C[C@@H]1O[C@@H](O[C@@H]2C[C@H](c3ccc4c(c3O)C(=O)C3=C(C4=O)[C@@]4(O)C(=O)C[C@](C)(O)C[C@@]4(O)C=C3)O[C@H](C)[C@H]2O)CC[C@@H]1O[C@H]1C[C@@H](O)[C@H](O)[C@@H](C)O1,108%
13,CCn1c(-c2cc3c([nH]c4ccccc43)c(-c3cccc(O)c3)n2)n[nH]c1=S,35%
14,C#CCn1cnc2cnc(Nc3cccc(NC(=O)C=C)c3)nc21,72% [6.25 µM]
15,COc1ccc(CNc2c3ccccc3nc3ccccc23)c(OC)c1,-11.5% (active)
16,Cc1ccnc(Nc2ccc([N+](=O)[O-])c(NCCN3CCOCC3)n2)c1,24.9%
17,CCN(CC)Cc1cc(Nc2ccnc3cc(Cl)ccc23)ccc1O,95.7%
18,N#C/C(=C\c1ccc(-c2cccc(C(F)(F)F)c2)o1)c1ccccc1,102%
19,C=C(c1ccc(OC)c(/C=C/C(=O)c2ccc3c(c2)OCO3)c1)c1cc(OC)c(OC)c(OC)c1,17.7%
20,CC/C=C\CCC/C=C1/C(=O)C=C[C@@H]1C/C=C\CCCC(=O)OC,95.9%

row,SMILES,growth
1,CC(C)(C)n1cc(-c2ccnc(NCCCNS(=O)(=O)c3ccc(C(F)(F)F)cc3)c2)c(-c2cccc(F)c2)n1,92.5%
2,COc1ccc(C#Cc2ccc(=O)oc2-c2cc(OC)c(OC)c(OC)c2)cc1O,56.6%
3,N#Cc1cccc(C2C3=C(COC3=O)N(CCO)c3cc4c(cc32)CCC4)c1 (stereo not given),-6.54% (active)
4,O=S(=O)(NCCNc1nccc(-c2c(-c3cccc(O)c3)nc3occn23)n1)c1ccc(Br)cc1,39.7%
5,Cc1ccc(C(=O)c2ccc(CC(=O)NN3C(=O)c4ccccc4C3=O)n2C)cc1,104%
6,COc1cc(C(=O)c2c(-c3ccccc3)oc3c(OC)cccc23)cc(OC)c1OC,-28% (active)
7,Cc1c2cccnc2c(C)c2c1c1cc(CO)ccc1n2C,-81.1% (active)
8,Nc1ncnc2c1N=C(c1ccc3c(c1)OCO3)CC(c1cccc(Nc3ccnc4cc(C(F)(F)F)ccc34)c1)N2 (stereo not given),74.5%
9,COc1ccc(-c2n[nH]c(=O)c3nc(NC(=S)Nc4ccc(Oc5ccccc5)cc4)sc23)cc1,80.4%
10,CCN(CC)CCN1C(=O)c2cccc3c(/C=C/CN4C(=O)c5cccc6cccc(c56)C4=O)ccc(c23)C1=O,77.7%
11,CCOC(=O)c1nn(CC(O)c2ccccc2)c(NC(=O)Nc2cccc(F)c2)c1C (stereo not given),76.7%
12,O=C(Oc1ccc(CCl)cc1)c1ccccc1,-87.4% (active)
13,CCN1C(=O)N(CC)C2C1NC(=S)N2/N=C/c1ccc(C(F)(F)F)cc1 (stereo not given),44.9%
14,O=C(CN1CCN(c2cc3c(cc2F)c(=O)c(C(=O)O)cn3C2CC2)CC1)N/N=C/c1ccco1,91.7%
15,S=c1nc2oc(-c3ccccc3)c(-c3ccccc3)c2c(/N=C\c2ccco2)[nH]1,101%
16,NC1(CO)COC(c2ccccc2)OC1 (stereo not given),107%
17,O=C(Cc1ccc(/C=C/C(=O)c2ncc[nH]2)cc1)Nc1cc(C(F)(F)F)cc(C(F)(F)F)c1,94.3%
18,CCN(CC)CCN1C(=O)c2c(c(C)c3c(oc4ccc(OC)cc43)c2C)C1=O,90.8%
19,CNC1=CC(=O)c2c(C(=O)OC)c(C)[n+]([O-])c(C)c2C1=O,103%
20,NC(=O)c1c(NC(=O)c2cccs2)sc2c1CCC(=O)C2,95%

# Reference: PubChem BioAssay (NCI)
